# Data: publication PMC7862700, “An all-to-all approach to the identification of sequence-specific readers for epigenetic DNA modifications on cytosine”
# How the values were obtained:
# Assay in all cases: DAPPL (digital affinity profiling via proximity ligation, sequencing); 10 mM Tris-HCl pH 7.5, 50 mM NaCl, 1 mM DTT, 4% glycerol, room temperature, 30 min; GST-TFs on glutathione beads, 16-mer random dsDNA library, 0.1% formaldehyde crosslink after washing; high values mean tight binding
# FEV = target: T1, FEV (Homo sapiens, UniProt Q99581 1-238); settings: protein: recombinant; tags: N-terminal GST; dsDNA, one strand shown
# T1 sequence: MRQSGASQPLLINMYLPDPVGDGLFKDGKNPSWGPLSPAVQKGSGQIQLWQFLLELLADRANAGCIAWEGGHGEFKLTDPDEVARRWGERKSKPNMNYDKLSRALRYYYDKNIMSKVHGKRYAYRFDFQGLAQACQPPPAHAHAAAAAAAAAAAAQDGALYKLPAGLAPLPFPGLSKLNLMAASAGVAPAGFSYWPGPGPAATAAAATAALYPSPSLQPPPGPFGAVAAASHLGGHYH
# Outline: (§1)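 Beads coated with glutathione captured GST-fused human transcription factors that had been expressed in yeast, and the factors were then given DNA barcodes and pooled with a tag-only sample. The pools were incubated with 200 nmole of a random double-stranded 16-mer DNA library in Tris/NaCl/DTT/glycerol buffer for 30 min at room temperature, washed, crosslinked with 0.1% formaldehyde and proximity-ligated with BsaI/T4 ligase at 37 °C for 1 h. PCR amplification and Illumina NextSeq500 sequencing came last. Binding signal is each hexamer's read frequency for a factor divided by its frequency for the tag-only sample.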
# ETV5 = ETV5 (Homo sapiens, UniProt P41161 1-510); settings: protein: recombinant; tags: N-terminal GST; dsDNA, one strand shown
# Outline: as §1
# HSF1 = HSF1 (Homo sapiens, UniProt Q00613 1-529); settings: protein: recombinant; tags: N-terminal GST; chain copies: 3; dsDNA, one strand shown
# Outline: as §1
# SPIC = target: T2, SPIC (Homo sapiens, UniProt Q8N5J4 1-248); settings: protein: recombinant; tags: N-terminal GST; dsDNA, one strand shown
# T2 sequence: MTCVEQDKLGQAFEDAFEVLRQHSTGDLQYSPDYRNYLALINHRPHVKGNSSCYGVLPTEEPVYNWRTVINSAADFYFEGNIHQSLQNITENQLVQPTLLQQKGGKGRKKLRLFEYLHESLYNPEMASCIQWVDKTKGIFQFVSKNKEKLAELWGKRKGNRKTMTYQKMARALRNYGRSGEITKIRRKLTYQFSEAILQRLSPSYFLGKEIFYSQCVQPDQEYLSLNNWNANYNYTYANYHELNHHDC
# Outline: as §1
# ELF4 = ELF4 (Homo sapiens, UniProt Q99607 1-663); settings: protein: recombinant; tags: N-terminal GST; dsDNA, one strand shown
# Outline: as §1
# ELK4 = target: T3, ELK4 (Homo sapiens, UniProt P28324-2 1-405); settings: protein: recombinant; tags: N-terminal GST; dsDNA, one strand shown
# T3 sequence: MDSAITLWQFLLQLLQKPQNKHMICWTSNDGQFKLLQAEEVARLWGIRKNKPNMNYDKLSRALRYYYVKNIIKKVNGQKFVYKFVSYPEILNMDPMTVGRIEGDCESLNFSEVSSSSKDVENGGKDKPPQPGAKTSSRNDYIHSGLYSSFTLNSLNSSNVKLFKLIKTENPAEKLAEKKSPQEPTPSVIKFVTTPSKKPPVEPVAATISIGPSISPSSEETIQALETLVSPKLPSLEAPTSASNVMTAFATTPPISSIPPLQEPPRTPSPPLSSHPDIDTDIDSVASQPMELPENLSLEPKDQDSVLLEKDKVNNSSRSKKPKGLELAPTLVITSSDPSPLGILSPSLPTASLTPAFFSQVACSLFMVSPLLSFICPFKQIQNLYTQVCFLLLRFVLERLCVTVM
# Outline: as §1
# ETV2 = target: T4, ETV2 (Homo sapiens, UniProt O00321 1-342); settings: protein: recombinant; tags: N-terminal GST; dsDNA, one strand shown
# T4 sequence: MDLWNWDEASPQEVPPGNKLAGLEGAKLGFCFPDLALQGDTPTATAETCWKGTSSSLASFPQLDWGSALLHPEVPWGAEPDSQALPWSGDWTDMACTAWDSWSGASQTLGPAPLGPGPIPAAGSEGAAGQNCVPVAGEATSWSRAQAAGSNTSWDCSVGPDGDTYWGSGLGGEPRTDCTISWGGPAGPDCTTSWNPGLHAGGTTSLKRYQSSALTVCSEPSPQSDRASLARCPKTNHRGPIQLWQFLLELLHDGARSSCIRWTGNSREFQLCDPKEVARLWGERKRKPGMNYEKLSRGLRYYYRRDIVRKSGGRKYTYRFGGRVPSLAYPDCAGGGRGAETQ
# Outline: as §1
# ELF3 = target: T5, ELF3 (Homo sapiens, UniProt P78545 1-371); settings: protein: recombinant; tags: N-terminal GST; dsDNA, one strand shown
# T5 sequence: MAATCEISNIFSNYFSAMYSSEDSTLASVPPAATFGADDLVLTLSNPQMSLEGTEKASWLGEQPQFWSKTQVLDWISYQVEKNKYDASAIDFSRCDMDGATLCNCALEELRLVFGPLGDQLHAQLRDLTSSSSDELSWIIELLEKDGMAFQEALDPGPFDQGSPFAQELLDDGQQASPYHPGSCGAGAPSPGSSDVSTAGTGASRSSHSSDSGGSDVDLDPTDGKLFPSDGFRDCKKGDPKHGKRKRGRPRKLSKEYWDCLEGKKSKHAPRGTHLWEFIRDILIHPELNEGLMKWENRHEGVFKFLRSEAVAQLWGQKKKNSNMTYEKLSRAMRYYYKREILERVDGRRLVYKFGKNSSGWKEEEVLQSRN
# Outline: as §1
# CRX = CRX (Homo sapiens, UniProt O43186 1-299); settings: protein: recombinant; tags: N-terminal GST; dsDNA, one strand shown
# Outline: as §1
# ETV1 = ETV1 (Homo sapiens, UniProt P50549 1-477); settings: protein: recombinant; tags: N-terminal GST; dsDNA, one strand shown
# Outline: as §1
# ERF = target: T6, ERF (Homo sapiens, UniProt P50548 1-548); settings: protein: recombinant; tags: N-terminal GST; dsDNA, one strand shown
# T6 sequence: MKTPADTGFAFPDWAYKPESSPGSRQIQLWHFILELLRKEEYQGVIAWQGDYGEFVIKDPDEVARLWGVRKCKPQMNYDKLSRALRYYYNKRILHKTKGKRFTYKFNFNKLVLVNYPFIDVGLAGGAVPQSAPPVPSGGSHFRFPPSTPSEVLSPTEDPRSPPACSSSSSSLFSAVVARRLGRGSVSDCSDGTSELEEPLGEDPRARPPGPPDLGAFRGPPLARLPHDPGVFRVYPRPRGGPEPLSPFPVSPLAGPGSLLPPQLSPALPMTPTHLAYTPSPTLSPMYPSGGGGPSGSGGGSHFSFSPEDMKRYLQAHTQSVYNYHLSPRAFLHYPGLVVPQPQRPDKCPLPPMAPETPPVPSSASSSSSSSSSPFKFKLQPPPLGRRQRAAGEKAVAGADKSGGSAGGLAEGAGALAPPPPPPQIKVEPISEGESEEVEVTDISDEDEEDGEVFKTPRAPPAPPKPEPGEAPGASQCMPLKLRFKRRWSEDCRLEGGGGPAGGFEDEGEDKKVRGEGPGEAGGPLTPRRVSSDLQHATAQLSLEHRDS
# Outline: as §1
# ETV3L = target: T7, ETV3L (Homo sapiens, UniProt Q6ZN32 1-361); settings: protein: recombinant; tags: N-terminal GST; dsDNA, one strand shown
# T7 sequence: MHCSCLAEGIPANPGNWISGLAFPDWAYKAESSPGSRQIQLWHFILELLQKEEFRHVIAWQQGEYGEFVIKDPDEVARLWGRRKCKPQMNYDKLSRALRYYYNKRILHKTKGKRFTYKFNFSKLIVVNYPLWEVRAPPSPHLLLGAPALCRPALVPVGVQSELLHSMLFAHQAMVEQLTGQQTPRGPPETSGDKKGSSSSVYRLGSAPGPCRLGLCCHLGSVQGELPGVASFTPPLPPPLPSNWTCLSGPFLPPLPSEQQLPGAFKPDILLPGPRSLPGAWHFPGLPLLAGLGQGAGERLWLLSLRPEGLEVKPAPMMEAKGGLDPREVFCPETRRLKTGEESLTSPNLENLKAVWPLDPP
# Outline: as §1
# ETS2 = target: T8, ETS2 (Homo sapiens, UniProt P15036 1-469); settings: protein: recombinant; tags: N-terminal GST; dsDNA, one strand shown
# T8 sequence: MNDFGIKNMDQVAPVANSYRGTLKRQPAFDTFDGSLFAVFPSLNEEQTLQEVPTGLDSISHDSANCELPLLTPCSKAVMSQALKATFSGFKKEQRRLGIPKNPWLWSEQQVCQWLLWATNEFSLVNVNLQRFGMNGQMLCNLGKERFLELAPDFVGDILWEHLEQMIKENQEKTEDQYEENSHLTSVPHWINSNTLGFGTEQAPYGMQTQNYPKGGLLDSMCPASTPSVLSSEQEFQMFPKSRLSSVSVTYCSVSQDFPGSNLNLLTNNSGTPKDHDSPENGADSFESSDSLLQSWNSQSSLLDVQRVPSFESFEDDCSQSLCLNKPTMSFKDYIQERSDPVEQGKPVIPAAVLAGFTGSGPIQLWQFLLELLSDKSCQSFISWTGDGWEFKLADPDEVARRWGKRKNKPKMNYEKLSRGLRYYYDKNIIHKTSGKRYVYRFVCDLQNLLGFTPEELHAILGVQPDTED
# Outline: as §1
# SPDEF = target: T9, SPDEF (Homo sapiens, UniProt O95238 1-335); settings: protein: recombinant; tags: N-terminal GST; dsDNA, one strand shown
# T9 sequence: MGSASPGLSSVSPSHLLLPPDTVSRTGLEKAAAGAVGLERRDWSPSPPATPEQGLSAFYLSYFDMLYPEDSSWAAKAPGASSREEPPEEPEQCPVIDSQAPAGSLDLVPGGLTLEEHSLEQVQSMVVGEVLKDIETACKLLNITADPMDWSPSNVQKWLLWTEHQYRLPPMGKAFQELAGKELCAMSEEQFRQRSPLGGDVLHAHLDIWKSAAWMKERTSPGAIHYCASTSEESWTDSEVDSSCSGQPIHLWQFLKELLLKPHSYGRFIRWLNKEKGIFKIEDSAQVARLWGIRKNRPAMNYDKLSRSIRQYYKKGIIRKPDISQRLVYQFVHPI
# Outline: as §1
# ETV7 = target: T10, ETV7 (Homo sapiens, UniProt Q9Y603 1-341); settings: protein: recombinant; tags: N-terminal GST; dsDNA, one strand shown
# T10 sequence: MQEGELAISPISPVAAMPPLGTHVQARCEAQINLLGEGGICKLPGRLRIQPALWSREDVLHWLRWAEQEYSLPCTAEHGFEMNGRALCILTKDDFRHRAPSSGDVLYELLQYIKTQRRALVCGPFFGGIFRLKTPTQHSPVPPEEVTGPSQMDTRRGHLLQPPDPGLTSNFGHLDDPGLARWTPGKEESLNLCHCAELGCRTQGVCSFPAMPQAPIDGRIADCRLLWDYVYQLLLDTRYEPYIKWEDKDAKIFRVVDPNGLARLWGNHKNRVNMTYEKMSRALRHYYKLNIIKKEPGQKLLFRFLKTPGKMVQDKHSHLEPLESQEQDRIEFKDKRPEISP
# Outline: as §1
# ELF5 = target: T11, ELF5 (Homo sapiens, UniProt Q9UKW6-2 1-255); settings: protein: recombinant; tags: N-terminal GST; dsDNA, one strand shown
# T11 sequence: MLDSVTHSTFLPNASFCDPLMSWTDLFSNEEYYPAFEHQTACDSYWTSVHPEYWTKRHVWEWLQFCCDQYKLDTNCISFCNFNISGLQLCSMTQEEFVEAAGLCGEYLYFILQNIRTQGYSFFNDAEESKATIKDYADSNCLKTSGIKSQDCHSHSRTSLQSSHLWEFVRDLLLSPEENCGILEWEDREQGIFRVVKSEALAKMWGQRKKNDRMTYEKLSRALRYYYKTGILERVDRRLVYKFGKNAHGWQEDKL
# Outline: as §1
# ETV3 = target: T12, ETV3 (Homo sapiens, UniProt P41162-2 1-143); settings: protein: recombinant; tags: N-terminal GST; dsDNA, one strand shown
# T12 sequence: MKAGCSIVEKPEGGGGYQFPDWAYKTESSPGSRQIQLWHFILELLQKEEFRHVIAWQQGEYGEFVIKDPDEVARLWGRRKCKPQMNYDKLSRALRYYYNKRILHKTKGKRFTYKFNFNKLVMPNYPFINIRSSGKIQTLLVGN
# Outline: as §1
# ETV6 = ETV6 (Homo sapiens, UniProt P41212 1-452); settings: protein: recombinant; tags: N-terminal GST; dsDNA, one strand shown
# Outline: as §1
# Chain of ETV5 (P41161 whole entry): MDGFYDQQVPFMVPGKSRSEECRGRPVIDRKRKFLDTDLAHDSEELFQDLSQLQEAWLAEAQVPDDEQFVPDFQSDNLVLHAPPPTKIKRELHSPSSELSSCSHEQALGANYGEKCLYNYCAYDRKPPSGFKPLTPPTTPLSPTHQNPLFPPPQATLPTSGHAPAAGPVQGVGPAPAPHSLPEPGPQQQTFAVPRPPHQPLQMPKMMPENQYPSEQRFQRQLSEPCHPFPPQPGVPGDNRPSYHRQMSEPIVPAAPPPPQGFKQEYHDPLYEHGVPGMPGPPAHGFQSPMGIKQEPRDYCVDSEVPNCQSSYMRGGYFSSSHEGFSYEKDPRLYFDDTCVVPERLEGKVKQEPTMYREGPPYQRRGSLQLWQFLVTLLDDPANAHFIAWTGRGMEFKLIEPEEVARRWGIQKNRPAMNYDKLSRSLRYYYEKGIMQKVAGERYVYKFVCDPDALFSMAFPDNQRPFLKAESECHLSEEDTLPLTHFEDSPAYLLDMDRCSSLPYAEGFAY
# Chain of CRX (O43186 whole entry): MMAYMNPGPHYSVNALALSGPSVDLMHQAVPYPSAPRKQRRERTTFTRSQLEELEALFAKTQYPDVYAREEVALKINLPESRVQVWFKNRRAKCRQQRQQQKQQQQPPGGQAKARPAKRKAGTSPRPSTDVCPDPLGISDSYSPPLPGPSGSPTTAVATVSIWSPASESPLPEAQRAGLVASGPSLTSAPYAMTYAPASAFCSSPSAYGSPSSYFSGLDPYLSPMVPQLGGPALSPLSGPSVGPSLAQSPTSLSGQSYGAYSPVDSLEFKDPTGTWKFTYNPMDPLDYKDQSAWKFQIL
# Chain of ETV1 (P50549 whole entry): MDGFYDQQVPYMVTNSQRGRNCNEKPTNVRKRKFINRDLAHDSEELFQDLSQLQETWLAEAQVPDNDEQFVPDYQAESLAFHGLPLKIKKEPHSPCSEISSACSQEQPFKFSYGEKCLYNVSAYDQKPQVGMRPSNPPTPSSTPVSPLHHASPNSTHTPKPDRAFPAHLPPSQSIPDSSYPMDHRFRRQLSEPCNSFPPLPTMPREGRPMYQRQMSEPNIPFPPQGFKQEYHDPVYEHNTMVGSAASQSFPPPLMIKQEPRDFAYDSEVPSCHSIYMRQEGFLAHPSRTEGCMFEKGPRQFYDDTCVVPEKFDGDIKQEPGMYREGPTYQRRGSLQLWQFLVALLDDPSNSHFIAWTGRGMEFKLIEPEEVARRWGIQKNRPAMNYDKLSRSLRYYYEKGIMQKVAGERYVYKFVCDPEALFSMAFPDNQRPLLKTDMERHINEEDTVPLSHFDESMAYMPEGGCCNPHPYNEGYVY
# Chain of ELF4 (Q99607 whole entry): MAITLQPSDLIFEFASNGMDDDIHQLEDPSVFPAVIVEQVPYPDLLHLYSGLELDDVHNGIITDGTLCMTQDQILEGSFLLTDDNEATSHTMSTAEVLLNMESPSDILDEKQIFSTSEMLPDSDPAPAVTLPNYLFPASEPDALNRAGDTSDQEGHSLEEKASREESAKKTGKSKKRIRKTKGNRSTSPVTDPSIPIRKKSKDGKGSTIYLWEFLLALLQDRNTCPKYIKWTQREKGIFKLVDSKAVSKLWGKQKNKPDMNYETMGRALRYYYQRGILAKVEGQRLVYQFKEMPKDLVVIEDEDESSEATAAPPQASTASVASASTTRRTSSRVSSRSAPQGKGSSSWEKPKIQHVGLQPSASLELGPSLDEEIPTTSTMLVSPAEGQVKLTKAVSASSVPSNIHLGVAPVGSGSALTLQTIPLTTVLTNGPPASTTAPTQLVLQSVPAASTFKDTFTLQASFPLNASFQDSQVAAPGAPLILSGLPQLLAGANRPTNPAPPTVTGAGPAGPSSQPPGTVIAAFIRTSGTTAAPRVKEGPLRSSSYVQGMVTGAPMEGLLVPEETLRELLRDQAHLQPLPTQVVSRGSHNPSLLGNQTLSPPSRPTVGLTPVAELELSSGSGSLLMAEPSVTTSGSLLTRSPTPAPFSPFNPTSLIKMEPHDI
# Chain of HSF1 (Q00613 whole entry): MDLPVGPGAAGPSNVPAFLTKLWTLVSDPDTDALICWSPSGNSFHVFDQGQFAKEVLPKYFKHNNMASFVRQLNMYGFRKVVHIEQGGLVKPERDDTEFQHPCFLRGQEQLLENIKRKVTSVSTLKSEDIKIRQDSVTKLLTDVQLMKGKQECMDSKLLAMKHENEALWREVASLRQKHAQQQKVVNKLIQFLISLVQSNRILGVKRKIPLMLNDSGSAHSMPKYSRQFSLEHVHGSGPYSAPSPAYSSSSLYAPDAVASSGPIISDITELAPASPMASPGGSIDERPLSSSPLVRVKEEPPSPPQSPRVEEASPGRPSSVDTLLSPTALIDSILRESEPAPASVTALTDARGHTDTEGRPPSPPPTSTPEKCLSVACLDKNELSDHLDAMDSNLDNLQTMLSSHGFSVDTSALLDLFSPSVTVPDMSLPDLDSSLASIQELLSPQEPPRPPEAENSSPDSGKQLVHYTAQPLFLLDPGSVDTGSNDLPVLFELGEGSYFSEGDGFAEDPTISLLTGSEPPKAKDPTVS
# Chain of ETV6 (P41212 whole entry): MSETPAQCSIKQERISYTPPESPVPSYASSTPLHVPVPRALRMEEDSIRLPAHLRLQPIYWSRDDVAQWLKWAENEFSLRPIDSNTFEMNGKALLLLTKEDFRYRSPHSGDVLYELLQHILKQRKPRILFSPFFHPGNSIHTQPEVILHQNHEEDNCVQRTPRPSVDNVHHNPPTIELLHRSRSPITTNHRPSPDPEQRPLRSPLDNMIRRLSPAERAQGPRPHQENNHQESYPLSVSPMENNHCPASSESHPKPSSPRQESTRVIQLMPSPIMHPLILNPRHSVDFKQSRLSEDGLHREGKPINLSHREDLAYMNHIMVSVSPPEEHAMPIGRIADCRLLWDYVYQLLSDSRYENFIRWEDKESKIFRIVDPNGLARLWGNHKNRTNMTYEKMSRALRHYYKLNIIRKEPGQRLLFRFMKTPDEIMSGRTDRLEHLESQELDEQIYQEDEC
sequence,measurement,setting,value
TTGCTG,binding signal,FEV,"1.13 fold enrichment (6-mer frequency, TF over GST control)"
same,binding signal,ETV5,"1.09 fold enrichment (6-mer frequency, TF over GST control)"
same,binding signal,HSF1,"1.23 fold enrichment (6-mer frequency, TF over GST control)"
same,binding signal,SPIC,"1.02 fold enrichment (6-mer frequency, TF over GST control)"
same,binding signal,ELF4,"1.35 fold enrichment (6-mer frequency, TF over GST control)"
same,binding signal,ELK4,"1.34 fold enrichment (6-mer frequency, TF over GST control)"
same,binding signal,ETV2,"1.42 fold enrichment (6-mer frequency, TF over GST control)"
same,binding signal,ELF3,"1.33 fold enrichment (6-mer frequency, TF over GST control)"
same,binding signal,CRX,"1.26 fold enrichment (6-mer frequency, TF over GST control)"
same,binding signal,ETV1,"1.39 fold enrichment (6-mer frequency, TF over GST control)"
same,binding signal,ERF,"1.28 fold enrichment (6-mer frequency, TF over GST control)"
same,binding signal,ETV3L,"1.26 fold enrichment (6-mer frequency, TF over GST control)"
same,binding signal,ETS2,"1.21 fold enrichment (6-mer frequency, TF over GST control)"
same,binding signal,SPDEF,"1.18 fold enrichment (6-mer frequency, TF over GST control)"
same,binding signal,ETV7,"1.37 fold enrichment (6-mer frequency, TF over GST control)"
same,binding signal,ELF5,"1.14 fold enrichment (6-mer frequency, TF over GST control)"
same,binding signal,ETV3,"1.23 fold enrichment (6-mer frequency, TF over GST control)"
same,binding signal,ETV6,"1.13 fold enrichment (6-mer frequency, TF over GST control)"
